Source: PubChem BioAssay
Six1-Eya2 blk: qHTS Assay for Inhibitors of the Six1/Eya2 Interaction. Homeobox protein SIX1 (Homo sapiens) + Protein phosphatase EYA2 (Homo sapiens), …. AlphaScreen GST-Six1/His-Eya2 binding, biochemical; stronger effect = lower value. activity change, % (concentration not given with the values). 0.56% of 360,000 active. AID 651725, 2012; in the data active = activity change below about -65%; inconclusive = mostly about -30% to -63%
Target sequence (O00167 whole entry, looked up): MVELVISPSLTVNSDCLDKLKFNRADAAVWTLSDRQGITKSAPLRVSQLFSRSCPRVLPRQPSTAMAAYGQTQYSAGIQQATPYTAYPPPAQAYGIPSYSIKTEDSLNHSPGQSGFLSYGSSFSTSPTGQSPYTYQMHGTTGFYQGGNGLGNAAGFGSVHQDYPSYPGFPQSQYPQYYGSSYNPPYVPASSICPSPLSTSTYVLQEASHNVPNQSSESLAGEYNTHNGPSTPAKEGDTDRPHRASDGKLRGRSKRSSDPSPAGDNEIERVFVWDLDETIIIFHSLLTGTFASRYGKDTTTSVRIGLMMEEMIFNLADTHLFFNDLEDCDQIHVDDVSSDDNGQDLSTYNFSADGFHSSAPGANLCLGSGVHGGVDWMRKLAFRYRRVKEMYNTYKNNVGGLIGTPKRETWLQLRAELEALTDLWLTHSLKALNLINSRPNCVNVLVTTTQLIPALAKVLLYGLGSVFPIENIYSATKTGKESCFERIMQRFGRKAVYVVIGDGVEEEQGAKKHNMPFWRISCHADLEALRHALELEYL
Target sequence (Q15475 whole entry, looked up): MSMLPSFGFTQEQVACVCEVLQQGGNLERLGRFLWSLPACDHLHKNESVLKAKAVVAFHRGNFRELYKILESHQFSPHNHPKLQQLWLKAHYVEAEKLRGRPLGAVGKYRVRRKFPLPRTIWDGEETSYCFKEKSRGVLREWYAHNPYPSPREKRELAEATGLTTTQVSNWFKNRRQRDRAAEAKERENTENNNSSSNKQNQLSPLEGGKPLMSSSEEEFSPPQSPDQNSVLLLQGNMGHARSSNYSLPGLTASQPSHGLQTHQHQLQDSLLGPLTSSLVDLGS
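Compounds are tested against tagged Six1 and Eya2 proteins bridged by glutathione donor and nickel acceptor beads; after a one-hour incubation at 37 °C without light, AlphaScreen emission is recorded.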
TDP1 inh: qHTS Assay for Inhibitors of Tyrosyl-DNA Phosphodiesterase (TDP1). Tyrosyl-DNA phosphodiesterase 1 (Homo sapiens), Q9NUW8. recombinant TDP1, AlphaScreen DNA substrate cleavage. Potency, µM (highest dose often 130 µM), most hits filed as inhibitors. 0.28% of 350,000 active; also: nearly all actives have a fitted effect of over 40% in size
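Signal: AlphaScreen proximity between streptavidin donor and anti-FITC acceptor beads on intact substrate. Reaction: Tdp1 1 nM, substrate 15 nM final, 5 min RT after 15 min compound preincubation.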
IL-1B inflam inh: qHTS for Inhibitors of Inflammasome Signaling: IL-1-beta AlphaLISA Primary Screen; 4.7% of 360,000 active; THP-1 LPS/ATP IL-1B secretion, AlphaLISA, 16 h; stronger effect = lower value; activity change, % at 57.5 µM; AID 743279, 2014; in the data active = activity change below about -50%; inconclusive = mostly about -30% to -49%
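Secreted IL-1B measured by AlphaLISA bead assay after 16 h compound exposure of THP-1 cells; compounds (final up to 57.5 uM) added 1 h before LPS (250 ng/mL) and ATP (1.25 mM) stimulation; lower signal means less secretion.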
TDP1 cell CPT: qHTS for Inhibitors of human tyrosyl-DNA phosphodiesterase 1 (TDP1): qHTS in cells in presence of CPT; AID 686979, 2013; 12% of 420,000 active; Potency, µM (titrated, usually from 46.2 µM), actives largely listed as inhibitors; chicken DT40 Tdp1-/-;hTDP1 cells + 20 nM CPT, ATP luminescence, 48 h; also: nearly all actives have a fitted effect of over 55% in size
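Cell growth measured by CellTiter-Glo luminescence after a minimum 48 h, 37 C compound exposure with 20 nM CPT in Tdp1-knockout DT40 cells stably expressing hTDP1, seeded 400/well; qHTS titration format.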
DT40 TDP1 no CPT: qHTS for Inhibitors of human tyrosyl-DNA phosphodiesterase 1 (TDP1): qHTS in cells in absence of CPT. Potency, µM (top dose mostly 46.2 µM), usual class: inhibitors. AID 686978, 2013. 15% of 420,000 active. DT40 Tdp1-/- hTDP1 cells, no CPT, ATP luminescence, 48 h; also: nearly all actives have a fitted effect of over 55% in size
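A cellular qHTS used chicken DT40 cells lacking endogenous Tdp1 but carrying stably transfected human TDP1. Compounds were applied without camptothecin, and cell growth kinetics were judged by ATP-dependent luminescence after ≥48 hr.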
CtBP-E1A blk: qHTS Assay for Inhibitors of the CtBP/E1A Interaction. CtBP / adenovirus E1A interaction (AlphaScreen). AlphaScreen GST-E1A/His-CtBP binding, 1536-well; stronger effect = lower value. activity change, % (test concentration not listed). 0.49% of 340,000 active. AID 651724, 2012; in the data active = activity change below about -65%; inconclusive = mostly about -30% to -63%
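Protein mix (5X: 125 nM each GST-E1A, His-CtBP) was incubated with pinned compound 2 h at 37 deg C in dark, in 50 mM Tris pH 8.0 buffer with 300 mM NaCl. Glutathione donor and nickel acceptor beads followed; AlphaScreen signal read after 1 h.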
Numbers stand for hits; – = inactive; ? = inconclusive; · = no result shown; [ ] = remark or other dose. Sampled rows, rich in hits. Any-hit rate of the full collection: about 18%. Unless noted, calls follow the shape of the dose curve; as a rule, active = well fitted curve in the direction sought with a large enough effect; inconclusive = small, poorly fitted or top-dose-only effect, or another doubt; inactive = no such curve, though single readings can be large; an effect the other way counts as inactive or inconclusive.

SMILES | Six1-Eya2 blk | TDP1 inh | IL-1B inflam inh | TDP1 cell CPT | DT40 TDP1 no CPT | CtBP-E1A blk
c1ccc(-n2ncc3c(NCCCN4CCOCC4)ncnc32)cc1 | – | – | – | – | – | –
CCn1c(=O)cc(SCC(=O)Nc2cc(Cl)ccc2OC)c2ccccc21 | · | – | · | ? | 16.4µM | ·
CCc1ccccc1NC(=O)C1CCCN1C(=O)NCc1ccccc1 (centres undefined) | – | – | – | – | – | –
CCCCOC(=O)c1ccc(NS(=O)(=O)c2c(C)nc3scc(C)n3c2=O)cc1 | · | – | · | 13µM | 23.1µM | ·
O=[N+]([O-])c1cc2c(c(CSc3nnc(Nc4ccccc4)s3)c1)OCOC2 | – | – | – | – | ? | –
CCCCN(CCCC)Cc1ccc(C(=O)NNC(=O)Nc2ccccc2)o1 | – | – | – | – | – | –
Cc1ccc(/C(N)=N/OC(=O)CCCc2ccccc2)cc1 | – | 50µM | – | – | – | –
COCCn1c(SCC(=O)N2CCc3ccccc32)nc2c(c1=O)SC(C)C2 (centres undefined) | – | · | – | ? | ? | –
Cc1ccc2nc3c(cc(C(N)=S)c(=N)n3CCCOC(C)C)c(=O)n2c1 | – | – | – | 16µM | 16µM | –
CC(C)(C)c1ccc(COC(=O)Nc2ccc(F)cc2)cc1 | – | – | – | – | – | ?
CCN(CC)S(=O)(=O)c1ccc(N2CCOCC2)c(NC(=O)COc2ccccc2C#N)c1 | – | – | – | ? | – | –
COc1ccc(OC)c(-c2csc(NC(=O)C3=COCCO3)n2)c1 | – | – | – | 16.4µM | 18.4µM | –
COc1cccc(CNc2ncnc3c2nnn3C)c1 | · | – | · | ? | ? | ·
NS(=O)(=O)c1ccc(CCNC(=O)C(=O)NCC2OCCN2S(=O)(=O)c2ccc(Cl)cc2)cc1 (centres undefined) | – | · | – | 23.1µM | ? | –
CCOC(=O)c1c(NC(=O)C2CCCCC2)sc2c1CCN(C(C)C)C2 | – | · | – | 15µM | 13µM | –
CCOc1cc(N2CCOCC2)c(OCC)cc1NC(=O)c1oc2ccccc2c1C | – | – | – | – | ? | –
COc1ccc(NC(=O)c2ccc(COc3ccccc3OC)o2)cc1OC | – | – | – | 14.6µM | 23.1µM | –
CCOc1ccccc1C(=O)NC(C(=O)OCn1nnc2ccccc2c1=O)C(C)C (centres undefined) | – | · | – | ? | 25.9µM | –
C/C(=N\NC(=O)c1nnn(-c2nonc2N)c1CN(C)c1ccccc1)c1ccccn1 | -91 | – | – | 4.6µM | 4.6µM | ·
CC(OC(=O)c1cccc(-n2cnnn2)c1)C(=O)c1ccccc1 (centres undefined) | – | · | – | – | – | –
COc1ccc2ccc(=O)oc2c1CC(O)C(C)(C)O (centres undefined) | – | · | – | – | – | –
Cc1cc(-c2cccs2)c2c(n1)sc1c(=O)[nH]c(=O)[nH]c12 | ? | – | – | 16µM | ? | –
N#Cc1ccc(NC(=O)c2nc(-c3ccccc3)n(-c3ccccc3)n2)cc1 | – | – | – | ? | ? | –
O=C(/C=C/N1CCOCC1)c1coc2ccccc12 | – | – | – | – | – | –
O=C(c1ccc(Cl)cc1)N1CCC(O)(CSc2ccc(Cl)cc2Cl)CC1 | – | – | – | 16µM | ? | –
SMILES | Six1-Eya2 blk | TDP1 inh | IL-1B inflam inh | TDP1 cell CPT | DT40 TDP1 no CPT | CtBP-E1A blk
CCOCCCNC(=O)c1cc2cc3cc(OC)ccc3nc2o1 | – | · | – | 16.4µM | – | ?
CCCCc1nc2ccccc2n2c(-c3ccc(C)cc3)c3c(=O)n(C)c(=O)n(C)c3c12 | · | – | · | ? | 11.6µM | ·
CCOC(=O)N1CCC(NC(=O)c2cnn(-c3ccc(C)cc3)c2C2CCN(C(=O)OC(C)(C)C)CC2)CC1 | · | – | · | 20.6µM | ? | ·
CC(=O)N1N=C2c3ccccc3CCC2C1c1cccs1 (centres undefined) | – | – | – | ? | ? | –
CCOC(=O)c1cc(NCc2cccs2)ccc1N1CCOCC1 | – | – | – | – | – | –
O=C(NCCc1nnc2ccccn12)c1cccs1 | – | – | – | – | – | ·
CCCCC[C@@H](C)N1C[C@@H](COCc2ccccc2)Oc2cc(N3CCC[C@H]3COC)ccc2S1(=O)=O | – | · | – | ? | 18µM | –
CCc1ccc(C(=O)CC2(O)C(=O)N(CCc3ccccc3)c3ccc(Cl)cc32)cc1 (centres undefined) | · | · | · | 18µM | 16µM | ·
c1nc(Nc2ccc(N3CCOCC3)cc2)c2ccsc2n1 | – | – | – | ? | ? | –
CCc1ccc(NC(=O)NCC2CCN(Cc3cccc(Cl)c3)CC2)cc1 | – | · | – | ? | 13µM | ·
CC(C)NC(=O)C1CCCN(S(=O)(=O)c2cccc3nonc23)C1 (centres undefined) | – | – | – | – | – | –
Cc1ccc(NC(=O)CC(NCCN2CCOCC2)C(=O)O)cc1Cl (centres undefined) | – | – | – | – | – | –
COc1cc(C(=O)NNC(=O)c2ccc3ccccc3n2)cc(OC)c1OC | – | – | – | ? | ? | –
O=[N+]([O-])c1ccc(/C=C/c2ccc3cccc(O)c3n2)cc1 | – | · | – | 21µM | 16µM | –
Cc1cnc(C(=O)Nc2cccc3cccnc23)cn1 | – | – | – | 0.0073µM | 0.0092µM | –
O/N=C/c1cc(Br)ccc1OCc1ccccc1F | – | · | -63 | – | – | –
Cc1ccc(NC(=O)Cn2c(=O)ccc3cc(S(=O)(=O)N4CCC(C)CC4)ccc32)c(C)c1 | · | – | · | ? | 23.1µM | ·
CCCn1nnc(NC(=S)NC(=O)CC)n1 | – | – | – | 23.1µM | 18.4µM | –
COc1cc(/C=C(\C#N)C(=O)c2c[nH]c3ccccc23)cc(OC)c1O | – | – | – | – | – | –
